A selection: hits, their analogues and other compounds. The true share with any hit is near 21%.
VP16 counter – VP16 counterscreen qHTS for inhibitors of ROR gamma transcriptional activity | AID 2546, 2010 | 3.5% of 310,000 active | Drosophila S2 Gal4-VP16 UAS-luciferase, luminescence, 20 h | Potency, µM (titrated, usually from 53.6 µM), for the others: at the top dose activity, negative = inhibition, usual class: inhibitors;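 further: Gal4-VP16 expression switched on by copper sulfate through the metallothionein promoter; potency means the concentration at half of the fitted maximal effect; nearly all actives have a fitted effect of over 50% in size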
DT40 TDP1 no CPT – qHTS for Inhibitors of human tyrosyl-DNA phosphodiesterase 1 (TDP1): qHTS in cells in absence of CPT; Potency, µM (titrated, usually from 46.2 µM), without a hit: at the top dose activity change, negative = growth inhibition, hits mostly inhibitors; AID 686978, 2013; DT40 Tdp1-/- hTDP1 cells, no CPT, ATP luminescence, 48 h; 15% of 420,000 active; further: potency means the concentration at half of the fitted maximal effect; nearly all actives have a fitted effect of over 55% in size
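Chicken DT40 Tdp1-/- cells complemented with human TDP1, screened without camptothecin (DMSO vehicle only), 400 cells/well. Compounds pin-transferred, cells incubated at 37 °C for at least 48 hr. Growth read as ATP-dependent luminescence (CellTiter-Glo, 30 min at RT).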
IL-1B inflam inh – qHTS for Inhibitors of Inflammasome Signaling: IL-1-beta AlphaLISA Primary Screen | THP-1 LPS/ATP IL-1B secretion, AlphaLISA, 16 h; active compounds read low | activity change, % at 57.5 µM | 4.7% of 360,000 active | AID 743279, 2014; in the data active means activity change below about -50%; inconclusive means mostly about -30% to -49%
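THP-1 cells pretreated 1 hr with compounds (up to 57.5 uM final), then stimulated with LPS (250 ng/mL final) plus ATP (1.25 mM final); secreted IL-1B measured by AlphaLISA after 16 hr, decreased signal indicating inhibition.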
TDP1 cell CPT – qHTS for Inhibitors of human tyrosyl-DNA phosphodiesterase 1 (TDP1): qHTS in cells in presence of CPT; AID 686979, 2013; 12% of 420,000 active; Potency, µM (doses to about 46.2 µM), inactives show at the highest dose activity change, negative = growth inhibition, actives largely listed as inhibitors; chicken DT40 Tdp1-/-;hTDP1 cells + 20 nM CPT, ATP luminescence, 48 h; further: potency means the concentration at half of the fitted maximal effect; nearly all actives have a fitted effect of over 55% in size
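Chicken DT40 Tdp1-/- cells stably complemented with human TDP1 were seeded at 400 cells/well in medium containing 20 nM camptothecin, exposed to pin-transferred compounds, and grown at 37 °C for at least 48 hr. Viability was read as ATP luminescence.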
ELG1 DNA repair – qHTS screen for small molecules that inhibit ELG1-dependent DNA repair in human embryonic kidney (HEK293T) cells expressing luciferase-tagged ELG1 | HEK293T ELG1-luciferase reporter, luminescence, 16 h; DNA damage induced by 5-fluorouridine | Potency, µM (highest dose often 46.1 µM), inactives show at the highest dose activity change, negative = inhibition, actives largely listed as inhibitors | 2.3% of 330,000 active | AID 504467, 2011; further: potency means the concentration at half of the fitted maximal effect; nearly all actives have a fitted effect of over 55% in size
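5-Fluorouridine DNA damage + compound/DMSO, 2,000 cells/well, 16 h, 37 °C/5% CO2. ONE-Glo, 30 min RT, luminescence. Readout = decrease in reporter signal.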
RORgamma inh – qHTS for inhibitors of ROR gamma transcriptional activity. Drosophila S2 Gal4-RORgamma UAS-luciferase reporter, 20 h. Potency, µM (top dose mostly 53.6 µM), inactives show at the highest dose activity change, negative = inhibition, hits mostly inhibitors. 5.4% of 310,000 active. AID 2551, 2010; further: potency means the concentration at half of the fitted maximal effect; nearly all actives have a fitted effect of over 60% in size
Target sequence (P51450 whole entry, looked up, the tested form may be a part): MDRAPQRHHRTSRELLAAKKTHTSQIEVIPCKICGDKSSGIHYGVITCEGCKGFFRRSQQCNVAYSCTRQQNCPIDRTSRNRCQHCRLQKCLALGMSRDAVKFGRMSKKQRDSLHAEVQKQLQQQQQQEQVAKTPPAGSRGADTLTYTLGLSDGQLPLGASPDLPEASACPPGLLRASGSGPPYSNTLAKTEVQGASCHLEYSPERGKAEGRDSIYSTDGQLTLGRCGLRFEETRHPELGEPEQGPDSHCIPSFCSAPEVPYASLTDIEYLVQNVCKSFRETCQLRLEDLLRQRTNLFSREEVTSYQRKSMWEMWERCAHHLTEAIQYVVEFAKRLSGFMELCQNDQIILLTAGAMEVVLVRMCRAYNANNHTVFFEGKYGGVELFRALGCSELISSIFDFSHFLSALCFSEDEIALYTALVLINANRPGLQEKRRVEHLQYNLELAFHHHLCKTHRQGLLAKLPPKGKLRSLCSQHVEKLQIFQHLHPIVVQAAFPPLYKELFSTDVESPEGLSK
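Stable Schneider cell line, Gal4 DNA-binding domain fused to ROR gamma, UAS-luciferase. Cmpd 1 hr RT → CuSO4 700 uM final → 20 hr RT → luciferase reagent 10 min → luminescence.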
Starred values were filed as active, the others as inactive; ? = inconclusive; · = not tested or not shown; [ ] = another dose, or the depositor's remark. Unless noted, the call rests on the fitted dose curve; in most records, active means well fitted curve in the direction sought with a large enough effect; inconclusive means small, poorly fitted or top-dose-only effect, or another doubt; inactive means no such curve, though single readings can be large; an effect the other way counts as inactive or inconclusive. On the % scale 0 is the no-effect control and ±100 the full control effect.

SMILES | VP16 counter | DT40 TDP1 no CPT | IL-1B inflam inh | TDP1 cell CPT | ELG1 DNA repair | RORgamma inh
CC(C)n1ncc2c(C(=O)N3CCN(S(=O)(=O)c4cccc(F)c4)CC3)cc(C3CC3)nc21 | · | 14% | 22 | -1% | · | ·
CC(C)(C)N1C(=O)[C@H]2[C@@H]3[C@H](O)[C@H](O)CC(=O)[C@H]3CC[C@H]2C1=O | -1%[10 µM] | · | · | · | · | 5%[10 µM]
COc1ccc(-c2c(C)nn3c(C(F)(F)F)cc(C)nc23)cc1OC | · | ? | · | -28% | · | ·
CC(=O)CCC(=O)O | 5% | -3% | · | 16% | · | 8%[10 µM]
CSCCC(NC(=O)OCc1ccccc1)NC(=O)OCc1ccccc1 | · | -7% | 2 | 7% | · | ·
CN(C)c1ccnc(Oc2ccc(Cl)cc2)c1C#N | -11% | ? | 1 | -17% | ? | ?
CCCCCCCCCCCCCCCCCC(=O)OCCO | · | -40% | · | ? | · | ·
CCn1cc2nc(SCc3cccc(C)c3)n(CCc3ccccc3)c(=O)c2n1 | · | ? | · | 23µM* | · | ·
COc1cccc(/C=C/C(=C2/C(=O)N(c3ccccc3)N=C2C)c2ccc(Br)cc2)c1OC | 1% | 7% | 3 | -3% | -1% | -3%
O=c1n(-c2ccccc2)c(=O)n2n1CC[C@H]1/C(=N\OC[C@@H](O)COCc3ccco3)[C@H]3O[C@@H]3[C@@H](O)[C@@H]12 | -3%[10 µM] | · | · | · | · | 0%[10 µM]
CC(C)C[C@H]1CNC(=S)N1CC1CCCN1C[C@H](Cc1ccccc1)N1C[C@H](Cc2ccc(O)cc2)N(CC2CCCCCC2)C1=S (stereo not given in full) | · | ? | -67* | ? | · | ·
COc1ccc(S(=O)(=O)Nc2cccc(F)c2)cc1C | -6% | -17% | 3 | -22% | 6% | 2%
COc1ccccc1NC(=O)Cn1c(=O)n(Cc2ccc3c(c2)OCO3)c(=O)c2oc3ccccc3c21 | · | -3% | · | 5% | · | ·
C[C@H](CO)N1C[C@H](C)[C@@H](CN(C)S(=O)(=O)c2cccs2)Oc2ccc(NS(=O)(=O)c3ccccc3)cc2CC1=O | · | ? | 0 | ? | ? | ·
Cc1cc(NC(=O)C2CCCC2)nc2c1c(=O)oc1ccccc12 | -2% | 18µM* | 18 | ? | 21µM* | 8%
COC(=O)c1ccc2nc(-c3ccco3)c(Cc3ccc(C)cc3)n2c1 | · | ? | 33 | -98% | · | ·
O=C(NNC(=S)NC(=O)c1cccc([N+](=O)[O-])c1)c1ccc(Br)cc1 | ? | 21µM* | 73 | 16µM* | ? | 11µM*
CCCCNC(=S)NC(=O)c1ccc(Cl)cc1Cl | ? | ? | 5 | -27% | ? | 16µM*
CC(=O)c1cccc(NS(=O)(=O)c2cc3c(cc2C)n(C)c(=O)c(=O)n3C)c1 | · | -24% | · | 13% | · | ·
C=CCNC(=O)c1ccc2c3n(nc2c1)-c1ccccc1CO3 | ? | 23µM* | 6 | 15µM* | ? | ?
C[C@@H]1OC(O[C@H]2[C@H](Oc3cc(O)c4c(=O)c(O)c(-c5ccc(O)cc5)oc4c3)O[C@H](CO)[C@@H](O)[C@@H]2O)[C@H](O)[C@H](O)[C@H]1O (stereo not given in full) | -4% | · | · | · | · | 10%
CCN(CC)S(=O)(=O)c1ccc(/C=C/C(=O)Nc2ccc(F)cc2F)cc1 | -27% | 13µM* | -4 | ? | ? | ?
Cc1ccc(-c2csc(C(O)c3cccc(Cl)c3)n2)cc1C (stereo not given) | · | ? | -7 | ? | · | ·
O=C(NC(=S)Nc1ccc(N2CCOCC2)cc1)c1cccc([N+](=O)[O-])c1 | 2.8µM* | -21% | 27 | -21% | -9% | 2.2µM*
COc1cccc(CNC(=O)CCNC(=O)c2ccccc2OC)c1 | -2% | 5% | -3 | -4% | -4% | 6%
SMILES | VP16 counter | DT40 TDP1 no CPT | IL-1B inflam inh | TDP1 cell CPT | ELG1 DNA repair | RORgamma inh
CCCCNC(=O)c1nc(-c2cccs2)oc1-c1ccc(Cl)cc1 | · | 15µM* | -5 | ? | · | ·
COc1ccc(CCn2cc3c(c2-c2ccccc2Br)c(=O)n(C)c(=O)n3C)cc1OC | · | 16µM* | · | 21µM* | · | ·
C[C@@H]1COC(=O)[C@H](Cc2ccc(F)cc2)CC/C=C/C[C@@H](CC(=O)N[C@@H](CO)Cc2ccccc2)C(=O)N1 | · | 26µM* | 6 | ? | -13% | ·
NCCCC(=O)N1c2ccccc2Sc2ccc(Cl)cc21 | -3% | 23µM* | ? | ? | ? | 1%
CCCCCCCCCCCCCCCCOCC(CO)OC (stereo not given) | -16% | -7%[4.12 µM] | · | 2%[4.12 µM] | · | 21%
O=C1C(=O)c2ccc(-c3ccccc3)cc2-c2ccccc21 | 3.5µM* | 2.6µM* | -57* | 0.92µM* | 9.2µM* | 3.2µM*
COCc1nnc(NC(=O)c2cc(OC)c(OC)c(OC)c2)s1 | · | -7% | · | 2% | · | ·
COc1ccc(-n2nccc2-c2nn(-c3cccc(OC)c3)c(=O)n(C)c2=O)cc1 | -4% | ? | · | ? | ? | -15%
CCOC(=O)N1CCN(C(=O)CSCC(=O)Nc2nc(-c3ccc4c(c3)OCO4)cs2)CC1 | 17% | 21µM* | ? | 21µM* | ? | ?
Cc1cc(C)c(NC(=O)CSc2nc3ccc(N4C(=O)c5ccccc5C4=O)cc3s2)c(C)c1 | -4% | -15% | 14 | 0% | 2% | 1%
CCN(Cc1ccccc1)C(c1ccc(C(F)(F)F)cc1)c1nnnn1C(C)(C)C (stereo not given) | · | 21µM* | -1 | ? | · | ·
Cn1c(=N)n(CC(=O)c2ccc(Br)cc2)c2ccccc21 | · | 18µM* | · | 21µM* | · | ·
O=C(c1cc(-c2ccccc2Cl)nc2ccccc12)N1CCN(c2ccccc2O)CC1 | · | ? | -70* | 18µM* | 13µM* | ·
O=C(/C=C1\C(=O)Nc2ccccc21)/C=C1\C(=O)Nc2ccccc21 | 10µM* | 1.8µM* | -2 | 1.5µM* | 11% | 13µM*
Cc1ccc(NC(=O)CN2CCN(Cc3ccccc3)CC2)cc1Cl | · | 29µM* | 1 | -24% | · | ·
CCCCCCCCC(=O)N1CCN(c2cc3c(cc2F)c(=O)c(C(=O)O)cn3CC)CC1 | -2% | -15% | 29 | -24% | 7% | 18%
OCCCc1nc2n(n1)C(c1cccs1)C=C(c1ccc(Br)cc1)N2 (stereo not given) | -12% | · | · | · | -30% | ?
CCOC(=O)c1ccc(N2C(=O)c3n[nH]c(C)c3C2c2ccccc2)cc1 (stereo not given) | -6% | -24% | -6 | -16% | ? | -1%[10 µM]

Screens from PubChem BioAssay.
